Laboratory results from PubChem BioAssay AID1159580 (chemical genetic matrix, 2015).
Values joined by “and” are separate entries in the source; they are usually repeats but may differ in a detail not shown here. Identical values can stand only once. The whole screen tested about 5,500 compounds, of which about 2,000 (36%) were called active. Roughly 18% stayed inconclusive and do not appear here. Rule as the data show it: active = normalized growth mostly below about 0.91 (no sharp cut-off); inconclusive = no clear call, values can overlap the other calls; inactive = mostly above about 0.92. Some of the results follow.

Assay: chemical genetic growth profiling, strain panel (AID 1159580);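 also: tested at 20 µM; growth read once vehicle control cultures reached saturation at 30 °C; 1 = growth at the plate median or of vehicle wells; lower values mean less growth of the strain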
Details: growth OD

Measured: normalized growth

CC(N=C(NC#N)Nc1ccncc1)C(C)(C)C (stereo not drawn)
inactive: S. cerevisiae deletion strains, locus YJR043C, strain POL32, hits give low values 1.02 | S. cerevisiae deletion strains, locus YJR075W, strain HOC1, hits give low values 1.03 | S. cerevisiae deletion strains, locus YKL009W, strain mrt4, hits give low values 1.04 | S. cerevisiae deletion strains, locus YKL068W, hits give low values 1.01 | S. cerevisiae deletion strains, locus YKL085W, strain MDH1 (second series), hits give low values 1.01 | S. cerevisiae deletion strains, locus YKL085W, strain MDH1, hits give low values 1.01 | S. cerevisiae deletion strains, locus YKL160W, strain elf1, hits give low values 0.97 | S. cerevisiae deletion strains, locus YKL190W, strain CNB1, hits give low values 1.01 | S. cerevisiae deletion strains, locus YKR001C, strain vps1, hits give low values 1.02 | S. cerevisiae deletion strains, locus YKR026C, strain gcn3, hits give low values 0.978 | S. cerevisiae deletion strains, locus YKR091W, strain srl3, hits give low values 0.993 | S. cerevisiae deletion strains, locus YLL001W, strain dnm1, hits give low values 0.956 | S. cerevisiae deletion strains, locus YLL026W, hits give low values 0.968 | S. cerevisiae deletion strains, locus YLL041C, strain sdh2, hits give low values 0.982 | S. cerevisiae deletion strains, locus YLR027C, strain aat2, hits give low values 0.967 | S. cerevisiae deletion strains, locus YLR039C, strain RIC1, hits give low values 1.02 | S. cerevisiae deletion strains, locus YLR058C, strain SHM2, hits give low values 1.01 | S. cerevisiae deletion strains, locus YLR102C, strain apc9, hits give low values 1.02 | S. cerevisiae deletion strains, locus YLR221C, strain rsa3, hits give low values 1.02 | S. cerevisiae deletion strains, locus YLR258W, strain gsy2, hits give low values 1.01 | S. cerevisiae deletion strains, locus YLR262C, strain YPT6 (second series), hits give low values 0.947 | S. cerevisiae deletion strains, locus YLR262C, strain YPT6, hits give low values 1.04 | S. cerevisiae deletion strains, locus YLR268W, strain sec22, hits give low values 1.06 | S. cerevisiae deletion strains, locus YLR320W, strain mms22, hits give low values 1.02 | S. cerevisiae deletion strains, locus YLR330W, strain CHS5, hits give low values 1.01 | S. cerevisiae deletion strains, locus YLR342W, strain FKS1 (second series), hits give low values 0.984 | S. cerevisiae deletion strains, locus YLR342W, strain FKS1, hits give low values 0.945 | S. cerevisiae deletion strains, locus YLR357W, strain rsc2, hits give low values 0.957 | S. cerevisiae deletion strains, locus YLR370C, strain arc18, hits give low values 0.972 | S. cerevisiae deletion strains, locus YLR371W, strain rom2, hits give low values 1.04 | S. cerevisiae deletion strains, locus YLR384C, strain iki3, hits give low values 0.968 | S. cerevisiae deletion strains, locus YLR418C, strain cdc73, hits give low values 1.04 | S. cerevisiae deletion strains, locus YML016C, strain PPZ1, hits give low values 1 | S. cerevisiae deletion strains, locus YML032C, strain rad52, hits give low values 1.03 | S. cerevisiae deletion strains, locus YML120C, strain ndi1, hits give low values 0.964 | S. cerevisiae deletion strains, locus YML124C, strain tub3, hits give low values 1.01 | S. cerevisiae deletion strains, locus YMR058W, strain fet3, hits give low values 0.978 | S. cerevisiae deletion strains, locus YMR078C, strain ctf18, hits give low values 1.02 | S. cerevisiae deletion strains, locus YMR125W, strain sto1, hits give low values 0.984 | S. cerevisiae deletion strains, locus YMR129W, hits give low values 0.981 | S. cerevisiae deletion strains, locus YMR205C, strain PFK2, hits give low values 0.984 | S. cerevisiae deletion strains, locus YMR223W, strain ubp8, hits give low values 0.994 | S. cerevisiae deletion strains, locus YMR231W, strain pep5, hits give low values 1 | S. cerevisiae deletion strains, locus YMR263W, strain SAP30, hits give low values 1.04 | S. cerevisiae deletion strains, locus YMR307W, strain GAS1, hits give low values 0.992 and 1.03 | S. cerevisiae deletion strains, locus YNL067W, strain RPL9B, hits give low values 1.04 | S. cerevisiae deletion strains, locus YNL071W, strain lat1, hits give low values 0.988 | S. cerevisiae deletion strains, locus YNL128W, strain TEP1, hits give low values 1.02 | S. cerevisiae deletion strains, locus YNL153C, strain GIM3, hits give low values 1.02 | S. cerevisiae deletion strains, locus YNL175C, strain NOP13, hits give low values 1 | S. cerevisiae deletion strains, locus YNL197C, strain WHI3, hits give low values 0.977 | S. cerevisiae deletion strains, locus YNL209W, strain ssb2, hits give low values 0.993 | S. cerevisiae deletion strains, locus YNL224C, strain SQS1, hits give low values 0.992 | S. cerevisiae deletion strains, locus YNL233W, strain BNI4, hits give low values 1.02 | S. cerevisiae deletion strains, locus YNL248C, strain rpa49, hits give low values 1.02 | S. cerevisiae deletion strains, locus YNL250W, strain rad50, hits give low values 1.01 | S. cerevisiae deletion strains, locus YNL271C, strain bni1, hits give low values 1.02 | S. cerevisiae deletion strains, locus YNL298W, strain CLA4, hits give low values 1.02 | S. cerevisiae deletion strains, locus YNL307C, strain MCK1, hits give low values 1.02 | S. cerevisiae deletion strains, locus YNL322C, strain KRE1 (second series), hits give low values 0.982 | S. cerevisiae deletion strains, locus YNL322C, strain KRE1, hits give low values 1.02 and 1 | S. cerevisiae deletion strains, locus YNR049C, strain mso1, hits give low values 0.986 | S. cerevisiae deletion strains, locus YNR052C, strain pop2, hits give low values 1.01 | S. cerevisiae deletion strains, locus YOL006C, strain TOP1, hits give low values 1.08 | S. cerevisiae deletion strains, locus YOL012C, strain htz1 1.52 | S. cerevisiae deletion strains, locus YOL147C, strain pex11, hits give low values 1.01 | S. cerevisiae deletion strains, locus YOR001W, strain rrp6, hits give low values 0.957 | S. cerevisiae deletion strains, locus YOR061W, strain CKA2, hits give low values 0.999 | S. cerevisiae deletion strains, locus YOR069W, strain VPS5, hits give low values 1.01 | S. cerevisiae deletion strains, locus YOR070C, strain gyp1, hits give low values 0.996 | S. cerevisiae deletion strains, locus YOR080W, strain dia2, hits give low values 0.963 | S. cerevisiae deletion strains, locus YOR083W, strain WHI5 (second series), hits give low values 0.984 | S. cerevisiae deletion strains, locus YOR083W, strain WHI5, hits give low values 0.956 | S. cerevisiae deletion strains, locus YOR106W, strain vam3, hits give low values 0.964 | S. cerevisiae deletion strains, locus YOR136W, strain idh2, hits give low values 1.01 | S. cerevisiae deletion strains, locus YOR144C, strain elg1, hits give low values 1.02 | S. cerevisiae deletion strains, locus YOR184W, strain ser1, hits give low values 1.03 | S. cerevisiae deletion strains, locus YOR265W, strain rbl2, hits give low values 0.98 | S. cerevisiae deletion strains, locus YOR270C, strain vph1, hits give low values 0.997 | S. cerevisiae deletion strains, locus YOR290C, strain snf2, hits give low values 1.01 | S. cerevisiae deletion strains, locus YOR316C, strain cot1, hits give low values 1.02 | S. cerevisiae deletion strains, locus YPL051W, strain arl3, hits give low values 0.985 | S. cerevisiae deletion strains, locus YPL055C, strain LGE1, hits give low values 1.03 | S. cerevisiae deletion strains, locus YPL078C, strain atp4, hits give low values 0.919 | S. cerevisiae deletion strains, locus YPL106C, strain sse1, hits give low values 0.945 | S. cerevisiae deletion strains, locus YPL240C, strain hsp82, hits give low values 0.972 | S. cerevisiae deletion strains, locus YPL241C, strain CIN2, hits give low values 1 | S. cerevisiae deletion strains, locus YPR119W, strain clb2, hits give low values 1.02 | S. cerevisiae deletion strains, locus YPR141C, strain kar3, hits give low values 1.01 | S. cerevisiae deletion strains, locus YPR163C, strain tif3, hits give low values 1.03 | S. cerevisiae deletion strains, locus YPR167C, strain met16, hits give low values 1.02 | S. cerevisiae deletion strains, strain wtn01, hits give low values 1.05 | S. cerevisiae strains, strain wild type, hits give low values 1.01
